Screening results as filed in PubChem.
NPC1 prom act: NPC1 promoter activation | Potency, µM (highest dose often 9.22 µM), without a hit: at the top dose activation, usual class: activators | Huh7 NPC1 promoter luciferase reporter, 24 h | 2.4% of 320,000 active; further: % of control where 0% means no effect; nearly all actives have a fitted effect of over 60% in size
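Luminescence from an NPC1 promoter-driven luciferase reporter in stably transfected Huh7 cells was measured after 24 h compound treatment at 37 °C, followed by 10 min ambient incubation with luciferase detection reagent.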
SMN2 splice enh: increases expression of the SMN2 splice variant. Potency, µM (top dose mostly 46.1 µM), for the others: at the highest dose activity change, positive = activation, usual class: activators. HEK293 SMN2-luciferase splicing reporter, luminescence, 30-36 h. AID 1458. 2.8% of 210,000 active; further: % of control where 0% means no effect; nearly all actives have a fitted effect of over 55% in size
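HEK293 cells carry an SMN2 […]–luciferase reporter in which exon 7 inclusion puts luciferase in frame. Cells were plated 10-12 h before compound addition, then incubated 30-36 h at 37C. ONE-Glo luminescence was read; sodium butyrate at 4.5 mM final served as control.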
Rab9 promoter act: activators of Rab9 promoter. Huh7 Rab9 promoter-luciferase reporter, luminescence, 24 h. Potency, µM (highest dose often 9.22 µM), for inactives: top-dose activation, negative = inhibition, actives largely listed as activators. 2.8% of 320,000 active. AID 485297; further: % of control where 0% means no effect; nearly all actives have a fitted effect of over 60% in size
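Using Huh7 cells stably transfected with Rab9 promoter–luciferase, compounds were incubated 24 h at 37 °C, 5% CO2; luciferase luminescence was read 10 min after reagent addition.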
FLuc modulator: firefly luciferase modulation, counter-screen for miR-21 project. purified FLuc, Km substrates, luminescence inhibition. Potency, µM (titrated, usually from 57.5 µM), inactives show at the top dose activity change, negative = inhibition, hits mostly inhibitors. 6.9% of 360,000 active;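 further: plate controls were vehicle for no effect and reference inhibitor for full effect; nearly all actives have a fitted effect of over 55% in size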
Target sequence (P08659 whole entry, looked up): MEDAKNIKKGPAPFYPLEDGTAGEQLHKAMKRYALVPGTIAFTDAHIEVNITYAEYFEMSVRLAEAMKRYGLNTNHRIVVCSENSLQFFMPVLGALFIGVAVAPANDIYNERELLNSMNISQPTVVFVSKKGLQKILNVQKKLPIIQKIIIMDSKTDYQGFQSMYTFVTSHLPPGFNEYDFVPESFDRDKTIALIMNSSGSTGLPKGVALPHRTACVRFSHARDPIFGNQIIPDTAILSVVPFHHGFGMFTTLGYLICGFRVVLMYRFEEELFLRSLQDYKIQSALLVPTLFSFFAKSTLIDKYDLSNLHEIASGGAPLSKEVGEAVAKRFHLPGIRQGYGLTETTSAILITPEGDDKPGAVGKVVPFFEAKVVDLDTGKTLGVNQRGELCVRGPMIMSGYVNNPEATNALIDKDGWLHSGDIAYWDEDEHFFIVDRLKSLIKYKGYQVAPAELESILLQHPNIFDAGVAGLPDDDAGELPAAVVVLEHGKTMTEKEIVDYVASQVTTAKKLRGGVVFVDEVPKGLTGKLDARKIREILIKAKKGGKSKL
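Biochemical qHTS of compounds, final roughly 60 µM downward over six points, against 10 nM purified firefly luciferase using Km concentrations of substrates (10 uM D-luciferin, 10 uM ATP) in Tris acetate pH 7.5 buffer; luminescence output.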
KinaseGlo FLuc: Kinase-Glo luciferase inhibition (counter-screen). Potency, µM (series often up to 38.3 µM), without a hit: at the highest dose activity change, negative = inhibition, usual class: inhibitors. 0.28% of 200,000 active. Q27757. AID 1379. Kinase-Glo luciferase, ATP luminescence, 8 min; further: on the % scale 0 is the no-effect control and ±100 the full control effect; nearly all actives have a fitted effect of over 60% in size
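Substrate mix (final 50 mM imidazole pH 7.2, 50 mM KCl, 7 mM MgCl2, 10 uM ATP, 0.01% Tween 20, 0.05% BSA) plus pin-tool compound, then Kinase-Glo detection mix; 8 min ambient, luminescence read.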
* marks the source's active call; other numbers are inactive results; ? = inconclusive; · = no result given; [ ] = another dose, or the depositor's remark. A selection: hits, their analogues and other compounds. The true share with any hit is near 7.3%. The call rests on the fitted dose curve; in most records, active means well fitted curve in the direction sought with a large enough effect; inconclusive means small, poorly fitted or top-dose-only effect, or another doubt; inactive means no such curve, though single readings can be large; an effect the other way counts as inactive or inconclusive. Potency means the concentration at half of the fitted maximal effect.

SMILES	NPC1 prom act	SMN2 splice enh	Rab9 promoter act	FLuc modulator	KinaseGlo FLuc
Cc1ccc(-c2cc(C(=O)N3CCN(S(=O)(=O)c4ccc(Br)cc4)CC3)[nH]n2)cc1C	·	·	·	-3%	·
Cc1ccc2c(c1)c1nc3ccccc3nc1n2C	2%	·	3%	6.7µM*	·
COc1ccc(OC)c(NC(=O)c2ccccc2NC(=O)c2ccco2)c1	7%	·	0%	?	·
Cc1ccc(S(=O)(=O)CCC(=O)Nc2ccc(OC(F)(F)F)cc2)cc1	·	·	·	2%	·
S=c1[nH]nc(-c2cccs2)n1/N=C/c1cn(-c2ccccc2)nc1-c1cccs1	?	·	?	0.67µM*	·
Cc1ccc(C)c(NC(=O)c2cc3ccccn3n2)c1	3.5µM*	13µM*	2.2µM*	11µM*	-6%
Cc1ccc2[nH]c3c(NCc4ccco4)ncnc3c2c1	1%	-63%	4%	13µM*	-4%
COCCn1c(C)cc(C(=O)COC(=O)C2CC(=O)N(CCc3ccc(OC)c(OC)c3)C2)c1C (stereo not drawn)	18%	·	19%	11µM*	·
CCCCOC(=O)c1ccc(NC(C)=O)cc1	19%	15%	1%	?	5%
O=C(Cn1c(-c2cccs2)cc2ccccc21)NCCCN1CCN(c2cccc(Cl)c2)CC1	·	·	·	1%	·
CCOC(=O)CSC1=C(C#N)C(c2ccc(C)s2)CC(=O)N1 (stereo not drawn)	-18%	-40%	-18%	1%	-1%
CCCCC[C@H](O)/C=C/C=C\C/C=C\C=C\[C@@H](O)CCCC(=O)O	·	20%	·	·	-1%
Cc1ccc(Cl)cc1N1CCN(c2ncnc3onc(C)c23)CC1	·	·	·	-6%	·
Cc1noc(C)c1COC(=O)c1cc(=O)[nH]c2ccccc12	-5%	-10%	3%	-1%	-7%
Cc1ccccc1NC(=O)CS(=O)(=O)c1cccc2nsnc12	·	·	·	-2%	·
N#Cc1ccc(CO/N=C/c2ccccc2)cc1	?	?	?	24µM*	-3%
Cc1cc(C(=O)COC(=O)c2ccc(Cl)c(S(N)(=O)=O)c2)c(C)n1C1CC1	4µM*	·	1.8µM*	4.8µM*	·
Cc1nc(-c2cccc(NC(=O)C3CCCCC3)c2)cs1	0%	9%	1%	?	3%
CCC1=C(c2ccc(C)cc2)S(=O)(=O)N=C1N1CCC(C(=O)Nc2ccccc2C(=O)OC)CC1	·	·	·	0%	·
NC(=O)[C@@H]1CCCN1C(=O)c1cc(COc2ccc(F)cc2F)on1	-1%	·	12%	-15%	·
Cn1c(-c2ccc(N)cc2)nc2ccccc21	?	·	4µM*	19µM*	·
N#Cc1cccc(Nc2ncnc3c2cnn3-c2cccc(Cl)c2)c1	·	·	·	-17%	·
COc1cccc(-c2nc(COc3ccc(Cl)cc3Cl)no2)c1	1%	·	0%	15µM*	·
CC(=O)C=NCC(=O)O	·	-15%[9.22 µM]	·	·	0%[7.66 µM]
Cc1ccc(Nc2nnc(SCC(=O)NC(Cc3c[nH]c4ccccc34)C(=O)O)s2)cc1 (stereo not drawn)	-2%	7%	-3%	19µM*	2%
SMILES	NPC1 prom act	SMN2 splice enh	Rab9 promoter act	FLuc modulator	KinaseGlo FLuc
Cc1ccc(C(c2c(C)nn(-c3ccccc3)c2N)c2c(C)nn(-c3ccccc3)c2N)cc1	-1%	17%	-9%	-3%	-1%
Oc1cccc(Nc2ncnc3ccccc23)c1	7%	9%	3%	?	2%
COc1ccccc1C(=O)NNC(=O)c1ccc2ccccc2c1	1%	·	5%	12µM*	·
O=c1c(C=NCCCn2ccnc2)c(-c2ccccc2)[nH]n1-c1nc2ccccc2s1	-4%	·	2%	17µM*	-2%
CCOC(=O)c1sc(NC(=O)c2cccs2)nc1C	?	?	?	2.4µM*	?
CCCCNC(=O)Nc1ccccc1C(=O)Nc1ccc(OC)cc1	2%	13%	13%	11µM*	-3%
N#Cc1ccccc1OCc1nnc(-c2ccccc2Br)o1	2µM*	·	1.4µM*	5.4µM*	·
Cc1nn2c(N)c(-c3ccccc3)cnc2c1-c1ccc(Cl)cc1	2.5µM*	·	3.5µM*	5.4µM*	·
N#CC/C(N)=N/NC(=O)CCCNc1ncc(C(F)(F)F)cc1Cl	20%	16µM*	?	-2%	1%
CCc1ccc2oc(C(=O)Nc3cc(C)ccc3C)cc(=O)c2c1	·	-6%	·	-2%	·
O=C(O)/C=C/C(=O)NNC(=O)c1ccc(Cl)cc1Cl	-3%	·	14%	-18%	-2%
Clc1ccc(-n2ncc3c(NCCN4CCOCC4)ncnc32)cc1	29%	-47%	5%	6.7µM*	-4%
COc1cccc(-c2csc(NC(=O)C3CC3)n2)c1	?	25%	?	11µM*	1%
O=C(O)c1cc(NN=Nc2cccc([N+](=O)[O-])c2)cc([N+](=O)[O-])c1	-5%	·	-2%	?	·
Cc1ccc(NC(=O)c2ccccc2)cc1C	13%	·	6%	15µM*	·
N#Cc1ccccc1NC(=O)CSc1nccn1CCc1ccccc1	?	?	?	21µM*	-1%
Cc1cccc(Nc2nc(-c3ccncc3)cs2)c1	1%	-4%	?	17µM*	1%
CCn1c(=N)c(C(=O)NCC2CCCO2)cc2c(=O)n3cc(C)ccc3nc21 (stereo not drawn)	·	-6%	·	-1%	·
Cn1c(/C(C#N)=C/c2ccncc2)nc2ccccc21	-5%	-6%	-5%	-12%	-2%
NS(=O)(=O)c1ccc2nc(NC(=O)c3ccc(Br)o3)sc2c1	?	18µM*	?	9.5µM*	-4%
Brc1ccc(C=Nc2ccc(Nc3ccccc3)cc2)s1	-11%	17%	-4%	24µM*	1%
Cc1sc2nc3ccc(N4CCCC4)nn3c(=O)c2c1C	?	·	17%	12µM*	·
COc1cc(NC(=O)C(CC(C)C)NS(=O)(=O)c2ccc3c(c2)CCCC(=O)N3)cc(OC)c1 (stereo not drawn)	·	·	·	1%	·
COc1ccc(-c2cc3c(=O)n(CC(=O)NCCCN4CCN(Cc5ccccc5)CC4)ncn3n2)cc1	?	·	?	1.5µM*	·
CCOc1ccc(C(=O)c2cn(CC(=O)Nc3cc(OC)cc(OC)c3)c3ccc(F)cc3c2=O)cc1	·	11%	·	-5%	·
SMILES	NPC1 prom act	SMN2 splice enh	Rab9 promoter act	FLuc modulator	KinaseGlo FLuc
CCOC(=O)c1ccccc1NC(=O)c1c(-c2ccccc2)noc1C	·	·	·	-18%	·
CC(=O)Nc1ccc(/C=C/C(=O)c2ccc3c(c2)OCCO3)cc1	-1%	·	8%	6.7µM*	·
O=C(CN1C(=O)CCn2nc(-c3ccccc3)cc21)NCc1ccc(F)cc1	·	·	·	-2%	·
COCC(C)N=C1NN=C(c2cccs2)C(CC(=O)O)S1 (stereo not drawn)	-1%	12%	-5%	0%	3%
C#CCSc1nnc(-c2ccc(C)cc2)o1	3.5µM*	13µM*	2.2µM*	7.6µM*	-4%
COc1ccc(NC(=O)c2cc(S(=O)(=O)N3CCCC(C)C3)cn2C)c(OC)c1 (stereo not drawn)	·	·	·	-1%	·
